# Measured values: PubChem BioAssay (EPA / NIEHS)
# Inconclusive results are not listed. Calls of active or inactive are those of the source. Rule for the calls: active = hit-call score of the fitted dose curve at least 0.9, where 1 is the maximum; inconclusive = response in the unintended direction; inactive = score below 0.9.
# Experiments:
# [1] = molecular target: Tyrosine-protein phosphatase non-receptor type 11 (Homo sapiens) (UniProt Q06124); experiment: NVS_ENZ_hPTPN11: NovaScreen (NVS) Enzymatic Assay for human Protein Tyrosine Phosphatase Non-receptor Type 11 (PTPN11) (AID 2283202)
# Tyrosine-protein phosphatase non-receptor type 11 (Homo sapiens), sequence (Q06124 whole entry, looked up): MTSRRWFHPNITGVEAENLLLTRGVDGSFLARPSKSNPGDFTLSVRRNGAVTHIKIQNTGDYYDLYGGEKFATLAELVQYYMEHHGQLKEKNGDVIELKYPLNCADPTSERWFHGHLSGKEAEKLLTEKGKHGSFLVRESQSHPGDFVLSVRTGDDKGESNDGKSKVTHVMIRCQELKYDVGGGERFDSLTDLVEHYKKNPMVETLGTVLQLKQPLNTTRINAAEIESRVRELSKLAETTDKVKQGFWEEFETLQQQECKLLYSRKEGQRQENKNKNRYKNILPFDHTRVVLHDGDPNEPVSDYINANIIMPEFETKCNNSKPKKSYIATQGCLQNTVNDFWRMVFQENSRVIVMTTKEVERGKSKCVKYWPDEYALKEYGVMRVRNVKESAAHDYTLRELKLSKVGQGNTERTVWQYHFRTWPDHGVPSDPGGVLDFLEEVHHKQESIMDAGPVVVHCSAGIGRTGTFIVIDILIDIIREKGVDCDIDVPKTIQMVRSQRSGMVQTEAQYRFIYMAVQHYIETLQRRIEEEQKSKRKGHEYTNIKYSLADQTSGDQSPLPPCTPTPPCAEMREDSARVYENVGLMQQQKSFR
# How it was run: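 Recombinant human PTPN11 activity on a fluorescent substrate, with substrate/product separated by electrophoretic mobility shift; read 0.5 h after dosing, loss of signal vs DMSO. Duplicate 25 uM screen, then concentration-response up to 50 uM.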
# [2] = molecular target: human Phosphatase and Tensin Homolog (PTEN), PTEN (gene 5728) (UniProt P60484); experiment: NVS_ENZ_hPTEN: NovaScreen (NVS) Enzymatic Assay for human Phosphatase and Tensin Homolog (PTEN) (AID 2283203)
# human Phosphatase and Tensin Homolog (PTEN), PTEN (gene 5728), sequence (P60484 whole entry, looked up): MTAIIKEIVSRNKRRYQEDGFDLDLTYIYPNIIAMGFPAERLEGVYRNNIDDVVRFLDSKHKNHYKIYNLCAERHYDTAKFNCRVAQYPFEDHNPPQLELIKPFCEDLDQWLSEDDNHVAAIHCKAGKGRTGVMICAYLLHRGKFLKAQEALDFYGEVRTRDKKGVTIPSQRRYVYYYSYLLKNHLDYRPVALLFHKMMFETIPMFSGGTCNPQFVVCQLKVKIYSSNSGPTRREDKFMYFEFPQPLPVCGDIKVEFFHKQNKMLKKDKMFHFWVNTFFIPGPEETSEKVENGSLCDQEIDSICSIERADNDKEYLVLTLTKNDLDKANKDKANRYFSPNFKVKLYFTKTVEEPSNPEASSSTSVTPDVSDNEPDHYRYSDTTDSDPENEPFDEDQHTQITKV
# How it was run: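 Cell-free recombinant human PTEN with fluorescent substrate; product separated by electrophoretic mobility shift and read by fluorescence 1 h after dosing. Primary screen in duplicate at 25 uM, actives followed in concentration series versus DMSO.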
# [3] = molecular target: Tyrosine-protein phosphatase non-receptor type 12 (Homo sapiens) (UniProt Q05209); experiment: NVS_ENZ_hPTPN12: NovaScreen (NVS) Enzymatic Assay for human Protein Tyrosine Phosphatase Non-receptor Type 12 (PTPN12) (AID 2283204)
# Tyrosine-protein phosphatase non-receptor type 12 (Homo sapiens), sequence (Q05209 whole entry, looked up): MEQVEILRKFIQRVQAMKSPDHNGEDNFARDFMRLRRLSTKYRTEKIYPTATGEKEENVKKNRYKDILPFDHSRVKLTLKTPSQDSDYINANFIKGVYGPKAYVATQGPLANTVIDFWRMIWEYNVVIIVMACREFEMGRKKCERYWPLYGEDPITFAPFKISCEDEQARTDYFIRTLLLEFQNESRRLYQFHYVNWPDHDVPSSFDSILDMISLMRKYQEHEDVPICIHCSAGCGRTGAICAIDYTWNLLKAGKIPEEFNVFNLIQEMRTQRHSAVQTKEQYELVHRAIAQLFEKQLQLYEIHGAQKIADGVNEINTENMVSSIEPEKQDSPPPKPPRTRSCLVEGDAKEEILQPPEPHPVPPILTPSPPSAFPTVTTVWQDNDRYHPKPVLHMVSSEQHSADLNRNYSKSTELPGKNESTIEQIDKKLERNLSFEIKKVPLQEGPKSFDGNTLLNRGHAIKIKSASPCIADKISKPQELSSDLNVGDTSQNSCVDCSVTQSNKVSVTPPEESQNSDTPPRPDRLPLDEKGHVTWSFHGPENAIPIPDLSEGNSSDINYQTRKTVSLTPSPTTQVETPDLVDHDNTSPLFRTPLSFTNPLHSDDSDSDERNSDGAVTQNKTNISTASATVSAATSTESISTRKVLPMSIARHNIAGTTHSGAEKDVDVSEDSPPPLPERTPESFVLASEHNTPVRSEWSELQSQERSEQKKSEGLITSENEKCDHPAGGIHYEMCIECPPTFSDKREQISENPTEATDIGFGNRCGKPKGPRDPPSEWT
# How it was run: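 Single-concentration duplicates (25 uM) preceded singleton concentration-response up to 50 uM for chemicals passing threshold. Cell-free recombinant PTPN12 activity was read 1.33 h after dosing via fluorescence after mobility-shift separation; loss of signal versus DMSO.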
# [4] = molecular target: human Phosphodiesterase 10 (PDE10), PDE10A (gene 10846) (UniProt Q9Y233); experiment: NVS_ENZ_hPDE10: NovaScreen (NVS) Enzymatic Assay for human Phosphodiesterase 10 (PDE10) (AID 2283195)
# human Phosphodiesterase 10 (PDE10), PDE10A (gene 10846), sequence (Q9Y233 whole entry, looked up): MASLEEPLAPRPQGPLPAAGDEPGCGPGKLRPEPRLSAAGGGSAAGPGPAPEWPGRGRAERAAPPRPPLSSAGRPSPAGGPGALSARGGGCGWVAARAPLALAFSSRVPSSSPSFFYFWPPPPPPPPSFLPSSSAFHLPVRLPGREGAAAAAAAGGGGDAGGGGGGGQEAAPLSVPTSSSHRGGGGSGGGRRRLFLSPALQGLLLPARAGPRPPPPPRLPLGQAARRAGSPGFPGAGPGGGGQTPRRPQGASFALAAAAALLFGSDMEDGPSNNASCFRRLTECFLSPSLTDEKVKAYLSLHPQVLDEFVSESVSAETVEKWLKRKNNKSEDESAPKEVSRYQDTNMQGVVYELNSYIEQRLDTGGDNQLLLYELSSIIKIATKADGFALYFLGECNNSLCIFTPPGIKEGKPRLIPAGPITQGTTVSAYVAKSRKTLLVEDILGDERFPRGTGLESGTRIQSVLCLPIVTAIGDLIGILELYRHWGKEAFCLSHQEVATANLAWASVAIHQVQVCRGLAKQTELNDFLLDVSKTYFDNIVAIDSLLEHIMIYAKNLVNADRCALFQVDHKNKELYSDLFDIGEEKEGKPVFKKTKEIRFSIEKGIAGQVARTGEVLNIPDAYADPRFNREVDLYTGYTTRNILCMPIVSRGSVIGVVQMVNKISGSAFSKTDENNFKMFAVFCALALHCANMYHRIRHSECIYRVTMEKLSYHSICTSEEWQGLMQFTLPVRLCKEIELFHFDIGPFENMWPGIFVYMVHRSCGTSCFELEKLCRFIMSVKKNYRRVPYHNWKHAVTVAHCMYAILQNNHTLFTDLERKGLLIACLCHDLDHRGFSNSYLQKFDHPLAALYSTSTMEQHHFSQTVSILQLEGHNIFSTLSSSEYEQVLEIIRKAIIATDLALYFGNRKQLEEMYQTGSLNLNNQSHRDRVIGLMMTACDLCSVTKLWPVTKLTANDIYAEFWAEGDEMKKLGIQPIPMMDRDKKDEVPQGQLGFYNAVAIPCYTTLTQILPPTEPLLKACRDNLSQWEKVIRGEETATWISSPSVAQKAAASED
# How it was run: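 PDE10A, cell-free; 1 h incubation; fluorescence intensity + electrophoretic mobility shift separating substrate/product; DMSO = baseline; 25 uM duplicate primary, CRC up to 50 uM.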
# [5] = molecular target: cAMP-dependent protein kinase catalytic subunit alpha (Homo sapiens) (UniProt P17612); experiment: NVS_ENZ_hPKA: NovaScreen (NVS) Enzymatic Assay for human Protein Kinase A (PKA) (AID 2283192)
# How it was run: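 Recombinant human PKA with specific fluorescent substrate, product separated by electrophoretic mobility shift, read 1 h after dosing. Primary screen at 25 uM in duplicate; actives then run in concentration-response up to 50 uM, activity relative to DMSO.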
# [6] = molecular target: human Phosphodiesterase 4A1 (PDE4A1), PDE4A (gene 5141) (UniProt P27815); experiment: NVS_ENZ_hPDE4A1: NovaScreen (NVS) Enzymatic Assay for human Phosphodiesterase 4A1 (PDE4A1) (AID 2283191)
# human Phosphodiesterase 4A1 (PDE4A1), PDE4A (gene 5141), sequence (P27815 whole entry, looked up): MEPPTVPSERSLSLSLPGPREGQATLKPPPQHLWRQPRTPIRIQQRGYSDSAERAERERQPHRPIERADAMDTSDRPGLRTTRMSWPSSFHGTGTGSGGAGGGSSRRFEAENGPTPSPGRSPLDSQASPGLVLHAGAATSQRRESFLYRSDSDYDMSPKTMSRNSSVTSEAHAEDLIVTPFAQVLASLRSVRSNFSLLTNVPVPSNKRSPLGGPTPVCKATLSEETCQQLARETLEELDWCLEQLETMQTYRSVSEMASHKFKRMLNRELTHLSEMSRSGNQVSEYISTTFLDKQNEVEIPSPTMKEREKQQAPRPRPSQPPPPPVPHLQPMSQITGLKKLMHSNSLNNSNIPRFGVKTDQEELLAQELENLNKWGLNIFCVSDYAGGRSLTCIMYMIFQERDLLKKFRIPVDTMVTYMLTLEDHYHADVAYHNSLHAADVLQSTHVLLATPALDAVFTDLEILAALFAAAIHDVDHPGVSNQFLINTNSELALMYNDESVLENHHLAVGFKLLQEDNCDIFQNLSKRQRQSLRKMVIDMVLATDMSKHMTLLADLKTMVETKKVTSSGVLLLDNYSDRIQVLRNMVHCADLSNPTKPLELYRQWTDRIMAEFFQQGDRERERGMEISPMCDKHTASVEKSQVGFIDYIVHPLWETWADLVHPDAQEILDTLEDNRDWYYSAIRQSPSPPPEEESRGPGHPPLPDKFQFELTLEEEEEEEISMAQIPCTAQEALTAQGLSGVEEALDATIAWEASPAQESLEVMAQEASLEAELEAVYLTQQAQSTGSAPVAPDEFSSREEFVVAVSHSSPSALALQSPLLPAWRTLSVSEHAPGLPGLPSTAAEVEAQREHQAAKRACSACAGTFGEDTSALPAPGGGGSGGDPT
# How it was run: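 Cell-free recombinant human PDE4A1 with fluorescent substrate; product separated by electrophoretic mobility shift, 1 h. Screened at 25 uM, then up to 50 uM in concentration-response; loss of signal fitted against DMSO.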
# [7] = molecular target: human Protein Phosphatase, Mg2+/Mn2+ Dependent 1A (PPM1A), PPM1A (gene 5494) (UniProt P35813); experiment: NVS_ENZ_hPPM1A: NovaScreen (NVS) Enzymatic Assay for human Protein Phosphatase, Mg2+/Mn2+ Dependent 1A (PPM1A) (AID 2283198)
# human Protein Phosphatase, Mg2+/Mn2+ Dependent 1A (PPM1A), PPM1A (gene 5494), sequence (P35813 whole entry, looked up): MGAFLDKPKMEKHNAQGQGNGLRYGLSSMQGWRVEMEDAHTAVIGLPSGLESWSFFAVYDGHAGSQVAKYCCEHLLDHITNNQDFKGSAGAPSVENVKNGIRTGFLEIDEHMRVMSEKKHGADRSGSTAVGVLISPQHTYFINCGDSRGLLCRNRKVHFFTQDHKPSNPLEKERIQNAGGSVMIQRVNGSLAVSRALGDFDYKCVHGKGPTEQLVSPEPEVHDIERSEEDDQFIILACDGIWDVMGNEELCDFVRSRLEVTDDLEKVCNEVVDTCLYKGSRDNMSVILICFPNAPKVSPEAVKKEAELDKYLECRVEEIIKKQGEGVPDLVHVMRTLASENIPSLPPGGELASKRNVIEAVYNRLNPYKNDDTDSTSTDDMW
# How it was run: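 Cell-free recombinant PPM1A phosphatase assay with fluorescent substrate, read 1 h after dosing by electrophoretic mobility shift. Chemicals screened in duplicate at 25 uM, then in concentration-response up to 50 uM; loss of activity versus DMSO.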
# [8] = molecular target: human Phosphodiesterase 5 (PDE5), PDE5A (gene 8654) (UniProt O76074); experiment: NVS_ENZ_hPDE5: NovaScreen (NVS) Enzymatic Assay for human Phosphodiesterase 5 (PDE5) (AID 2283194)
# How it was run: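 Recombinant human PDE5 with specific substrate, read 1 h after dosing by fluorescence with electrophoretic mobility-shift separation of substrate and product. Initial single-concentration duplicate screen at 25 uM, actives followed in concentration series; loss of activity versus DMSO.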
# [9] = molecular target: human Protein Tyrosine Phosphatase Non-receptor Type 1 (PTPN1), PTPN1 (gene 5770) (UniProt P18031); experiment: NVS_ENZ_hPTPN1: NovaScreen (NVS) Enzymatic Assay for human Protein Tyrosine Phosphatase Non-receptor Type 1 (PTPN1) (AID 2283201)
# human Protein Tyrosine Phosphatase Non-receptor Type 1 (PTPN1), PTPN1 (gene 5770), sequence (P18031 whole entry, looked up): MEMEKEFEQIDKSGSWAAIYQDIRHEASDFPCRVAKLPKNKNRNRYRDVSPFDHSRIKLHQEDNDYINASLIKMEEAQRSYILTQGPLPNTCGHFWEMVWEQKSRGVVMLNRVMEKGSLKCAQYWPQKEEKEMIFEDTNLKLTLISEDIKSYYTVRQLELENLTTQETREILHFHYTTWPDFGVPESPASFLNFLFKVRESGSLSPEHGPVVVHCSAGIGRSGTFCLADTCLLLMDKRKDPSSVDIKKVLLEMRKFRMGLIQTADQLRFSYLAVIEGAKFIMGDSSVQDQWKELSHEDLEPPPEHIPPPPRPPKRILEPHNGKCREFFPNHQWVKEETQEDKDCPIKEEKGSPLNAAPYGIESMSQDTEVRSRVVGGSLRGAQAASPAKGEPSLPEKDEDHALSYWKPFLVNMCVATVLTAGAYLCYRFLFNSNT
# How it was run: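 Cell-free fluorogenic-substrate activity assay on recombinant enzyme, read 1.33 h after dosing by fluorescence and electrophoretic mobility shift; loss of signal vs DMSO baseline. Primary screen in duplicate at 25 uM, hits then run in concentration-response up to 50 uM.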
# [10] = molecular target: Serine/threonine-protein phosphatase PP1-alpha catalytic subunit (Homo sapiens) (UniProt P62136); experiment: NVS_ENZ_hPPP1CA: NovaScreen (NVS) Enzymatic Assay for human Protein Phosphatase 1 Aatalytic subunit Alpha (PPP1CA) (AID 2283200)
# Serine/threonine-protein phosphatase PP1-alpha catalytic subunit (Homo sapiens), sequence (P62136 whole entry, looked up): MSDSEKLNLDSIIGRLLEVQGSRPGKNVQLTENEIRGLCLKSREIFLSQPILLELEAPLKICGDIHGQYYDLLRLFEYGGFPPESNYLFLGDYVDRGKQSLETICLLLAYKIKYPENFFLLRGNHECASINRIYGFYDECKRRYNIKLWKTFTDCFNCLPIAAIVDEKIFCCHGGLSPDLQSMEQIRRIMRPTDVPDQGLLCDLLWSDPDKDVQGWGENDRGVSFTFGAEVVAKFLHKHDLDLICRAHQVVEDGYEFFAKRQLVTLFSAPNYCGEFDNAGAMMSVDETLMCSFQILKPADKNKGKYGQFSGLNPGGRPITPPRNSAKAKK
# How it was run: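 Recombinant enzyme activity read by fluorescence with electrophoretic mobility shift separating substrate from product, 1.33 h after dosing; loss of signal vs DMSO baseline. Primary screen in duplicate at 25 uM; actives retested in concentration-response up to 50 uM.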
compound,measurement,setting,value
COc1nn(C(=O)NS(=O)(=O)c2ccccc2OC(F)(F)F)c(=O)n1C,AC50,[1],13.3 µM (active)
same,AC50,[2],9.29 µM (active)
same,AC50,[3],5.64 µM (active)
N#Cc1ccccc1Cl,outcome,[4],inactive
CCCCCCCCCCCCOS(=O)(=O)O,AC50,[2],21.6 µM (active)
CN(C)C(=S)S,outcome,[5],inactive
same,outcome,[2],inactive
O=C(N[C@H]1CN2CCC1CC2)c1ccc2c(c1)OCCO2,outcome,[6],inactive
same,outcome,[5],inactive
same,outcome,[4],inactive
same,outcome,[7],inactive
C[C@]12CC[C@@H](O)C[C@@H]1CC[C@@H]1[C@@H]2CC[C@]2(C)C(=O)CC[C@@H]12,outcome,[2],inactive
COC(=O)Nc1cccc(OC(=O)Nc2cccc(C)c2)c1,outcome,[8],inactive
N#Cc1cccnc1,outcome,[5],inactive
same,AC50,[8],40.8 µM (active)
same,outcome,[9],inactive
same,outcome,[1],inactive
same,outcome,[2],inactive
same,outcome,[3],inactive
CC1(C)[C@H](C(=O)O[C@H](C#N)c2cccc(Oc3ccccc3)c2)[C@@H]1/C=C(\Cl)C(F)(F)F,outcome,[8],inactive
same,outcome,[4],inactive
CC1CC(=O)O1 (configuration not stated),outcome,[4],inactive
Cc1ccccc1OP(=O)(Oc1ccccc1)Oc1ccccc1,AC50,[2],44.9 µM (active)
CC(C)[N+](=O)[O-],outcome,[4],inactive
CCCCOP(=O)(CCCC)OCCCC,outcome,[4],inactive
CCCCCCCCCCCCc1cccc(S(=O)(=O)O)c1,AC50,[5],29.9 µM (active)
same,AC50,[8],14.7 µM (active)
same,AC50,[10],35.3 µM (active)
same,AC50,[9],14.8 µM (active)
same,AC50,[1],22.5 µM (active)
same,AC50,[2],12.9 µM (active)
same,AC50,[3],12.8 µM (active)
CN(CCCC(O)c1cccnc1)N=O (configuration not stated),AC50,[4],35.5 µM (active)
O=c1oc2ccccc2c(O)c1C(CC(O)c1ccc(-c2ccc(Br)cc2)cc1)c1ccccc1 (configuration not stated),outcome,[4],inactive
Cc1cccc(OP(=O)(Oc2cccc(C)c2)Oc2cccc(C)c2)c1,outcome,[2],inactive
BrCCCCBr,AC50,[4],4.81 µM (active)
CCCCC(CC)COC(=O)Cl (configuration not stated),AC50,[2],4.14 µM (active)
COCC(=O)N(c1c(C)cccc1C)[C@H](C)C(=O)OC,outcome,[2],inactive
Oc1c(Cl)cc(Cl)cc1Cl,outcome,[8],inactive
c1ccc2sc(SNC3CCCCC3)nc2c1,outcome,[4],inactive
Nc1c(Oc2ccccc2)cc(O)c2c1C(=O)c1ccccc1C2=O,outcome,[2],inactive
CC(C)(C)c1ccc(CCOc2ncnc3ccccc23)cc1,outcome,[4],inactive
Cc1ccccc1OP(=O)(Oc1ccccc1C)Oc1ccccc1C,AC50,[2],45.1 µM (active)
O=C1c2ccccc2C(=O)C1C(=O)C(c1ccccc1)c1ccc(Cl)cc1 (configuration not stated),AC50,[1],9.45 µM (active)
same,AC50,[2],15.2 µM (active)
same,AC50,[3],20 µM (active)
CCOP(=O)(OCC)SCCSCC,outcome,[4],inactive
Clc1cccc(Cl)c1Cl,outcome,[2],inactive
same,outcome,[3],inactive
COc1ccccc1N,outcome,[4],inactive
same,AC50,[10],14.8 µM (active)
OC(Cc1ccccc1Cl)(Cn1[nH]cnc1=S)C1(Cl)CC1 (configuration not stated),outcome,[2],inactive
Nc1ccc(N)cc1,AC50,[4],2.5 µM (active)
CC(C)(COCC1CO1)COCC1CO1 (configuration not stated),outcome,[2],inactive
O=[N+]([O-])c1ccc(Nc2ccccc2)cc1,outcome,[4],inactive
CC(C)O.CC(C)O.OCCN(CCO)CCO.OCCN(CCO)CCO.[Ti],AC50,[5],0.00229 µM (active)
same,AC50,[9],0.00438 µM (active)
same,AC50,[1],13.6 µM (active)
same,AC50,[2],0.493 µM (active)
same,AC50,[3],0.00439 µM (active)
OC[P+](CO)(CO)CO,AC50,[4],9.04 µM (active)
Oc1ccc(Cc2ccc(O)cc2)cc1,outcome,[4],inactive
